High-throughput results as filed in PubChem.
KB-V1 MDR tox: KB-V1 MDR subline cytotoxicity; KB-V1 MDR cells viability, CellTiter-Glo, 72 h; Potency, µM (doses to about 46.1 µM), hits mostly cytotoxic; actives 3.4% (n = 400,000); note: % is set by controls: 0 for no effect and ±100 for the full control effect; nearly all actives have a fitted effect of over 60% in size
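qHTS viability screen in drug-selected KB-V1 MDR cells: 72 h compound treatment at 37 degrees C, ATP luminescence end point.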
PINK1 expr mod: modulators of PINK1 expression | actives 0.2% (n = 410,000) | PINK1 immunofluorescence, high-content cytometry, 24 h | Potency, µM (highest dose often 76.6 µM), for the others: top-dose activation (PINK1 increase), most hits filed as activators; active = well fitted activation curve with a large enough effect; inconclusive = small, poorly fitted or top-dose-only effect; cell line not stated here; note: % of control where 0% means no effect; nearly all actives have a fitted effect of over 65% in size
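PINK1 protein level read as immunofluorescence by microplate cytometer in a fixed, stained stable cell line after 24 h exposure to five compound concentrations, with CCCP as control.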
MCF10A rerep: DNA re-replication induction in MCF 10a cells. MCF 10A DNA re-replication, Hoechst nuclear intensity, 48 h. Potency, µM (series often up to 46.1 µM), for the others: at the top dose activity, positive = re-replication, most hits filed as activators. actives 2.9% (n = 350,000); note: % of control where 0% means no effect; nearly all actives have a fitted effect of over 50% in size
TSG101-PTAP inh: blocks PTAP/TSG101 interaction to inhibit HIV-1 budding; Q99816; Fluorescence polarization, FITC-PTAP peptide / Tsg101 binding; 340,000 tested, under 10 active; Potency, µM (highest dose often 115 µM), inactives show top-dose activity change, negative = inhibition, hits mostly inhibitors; active = well fitted inhibition curve with a large enough effect in the main read-out, with a control signal flat, not every such curve was filed as active; inconclusive = small, poorly fitted or top-dose-only effect, or effect the other way, or a change in a side signal; inactive = no such curve, though single readings can be large or run the other way; note: % of control where 0% means no effect
Target sequence (Q99816 whole entry, looked up): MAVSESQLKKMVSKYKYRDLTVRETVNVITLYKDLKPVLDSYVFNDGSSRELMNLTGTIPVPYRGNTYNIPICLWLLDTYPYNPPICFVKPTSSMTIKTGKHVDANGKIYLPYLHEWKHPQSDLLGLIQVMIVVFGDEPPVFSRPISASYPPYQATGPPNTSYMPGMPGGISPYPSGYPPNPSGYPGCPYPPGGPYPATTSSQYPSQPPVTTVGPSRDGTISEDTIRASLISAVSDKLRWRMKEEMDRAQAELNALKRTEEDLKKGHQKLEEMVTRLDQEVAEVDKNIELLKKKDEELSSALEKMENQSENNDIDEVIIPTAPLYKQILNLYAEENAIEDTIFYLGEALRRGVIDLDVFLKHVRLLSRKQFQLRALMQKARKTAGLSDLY
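FP read-out: FITC-PTAP peptide, 50 nM final, binding Tsg101 binding domain, 10 uM final; 20 min, r.t.; 10 mM HEPES pH 7.5, 0.15 M NaCl, 0.01% Tween 20, 3 mM EDTA, 0.1 mM TCEP.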
SW480 rereplic: inducers of DNA re-replication in SW480 colon cancer cells; AID 624297; SW480 DNA re-replication, Hoechst DNA content imaging, 48 h; Potency, µM (top dose mostly 46.1 µM), without a hit: at the highest dose re-replication activation, hits mostly activators; actives 1.8% (n = 340,000); note: % of control where 0% means no effect; nearly all actives have a fitted effect of over 55% in size
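Hoechst fluorescence of nuclei (405 nm excitation, 500-530 nm emission) measured by plate-scanning imager after 48 hr compound exposure at 37 C; re-replication scored as increased number of nuclei with elevated intensity.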
KB-3-1 tox: KB-3-1 parental cell cytotoxicity. KB-3-1 viability, CellTiter-Glo ATP luminescence, 72 h. Potency, µM (top dose mostly 46.1 µM), usual class: cytotoxic. actives 1.4% (n = 400,000); note: % is set by controls: 0 for no effect and ±100 for the full control effect; nearly all actives have a fitted effect of over 60% in size
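KB-3-1 parental drug-naive adenocarcinoma cells in DMEM/10% FBS, incubated 72 h at 37 C with pin-transferred compounds across a concentration series. Viability by CellTiter-Glo luminescence; concentration-response curves fitted after normalization.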
* = called active by the depositor; i = inactive; ? = inconclusive; · = no result shown; [ ] = dose if it differs, or a comment. Only some compounds are listed: those with a hit (about 6.8% of all), similar ones and a draw of the others. Unless noted, calls come from the whole dose curve; as a rule, active = well fitted curve in the direction sought with a large enough effect; inconclusive = small, poorly fitted or top-dose-only effect, or another doubt; inactive = no such curve, though single readings can be large; an effect the other way counts as inactive or inconclusive. Potency is the fitted concentration of half-maximal effect.

SMILES | KB-V1 MDR tox | PINK1 expr mod | MCF10A rerep | TSG101-PTAP inh | SW480 rereplic | KB-3-1 tox
Cc1ccc2c(c1)N(CC(=O)NC1CCCc3ccccc31)C(=O)CO2 (stereo not drawn) | 16µM* | -1%[38.3 µM] | -3% | -3% | -7% | i
CC1CC2(C)Oc3ccccc3CC2C(C)C1CNCCCN(C)C (stereo not drawn) | 18µM* | -1% | 7.3µM* | -1% | 5.2µM* | 15µM*
O=C(N[C@@H](Cc1ccccc1)C(=O)CCl)OCc1ccccc1 | 23µM* | -1% | ? | -4% | ? | ?
CCn1c(SC)nc2cc(S(=O)(=O)N3CCCCC3)ccc21 | i | 1% | 1% | 0% | 29% | 21µM*
COC(=O)c1cc2sc(Cl)cc2n1Cc1cc(C)ccc1C | i | 6% | · | · | · | i
CCn1c2ccccc2c2cc(/C=N/n3cn[nH]c3=S)ccc21 | ? | -7%[38.3 µM] | ? | -5% | 3.7µM* | i
O=C(NC(=S)Nc1ccc(Cc2ccncc2)cc1)c1ccccc1 | 18µM* | 1% | ? | -7% | -4% | ?
Cc1ccccc1NC(=O)CCC(=O)N1CCSc2ccccc21 | · | -1% | · | · | · | ·
Cn1cc(C(=O)NCc2ccccc2Cl)c(=O)c2cc(S(=O)(=O)N3CCCCCC3)ccc21 | i | 2% | · | · | · | i
N/C(=N\c1nc2ccccc2o1)NC(=O)c1cccc(Cl)c1 | i | 16% | -16% | 0% | 4.1µM* | i
O=C(CCCN1C(=O)c2cccc3cccc(c23)C1=O)N1CCN(c2ccccc2)CC1 | i | ? | 20% | 5% | -1% | i
C/C(=N\O)c1ccc2c3c([nH]c2c1)CCCC3 | i | 2% | ? | -14% | 7% | 8.2µM*
COc1ccc(S(=O)(=O)Nc2cccc(SC)c2)cc1OC | 7.3µM* | 8%[38.3 µM] | -3% | -1% | -6% | 23µM*
Cc1cccc(N(C)C(=O)c2cc3cc4ccc(C)cc4nc3o2)c1 | 12µM* | 5% | 10µM* | 0% | ? | ?
COc1ccc(-c2n[nH]c3c2C(c2ccc(OC)c(OC)c2)N(c2ccccc2)C3=O)cc1 (stereo not drawn) | 15µM* | 7%[38.3 µM] | 22% | -15% | -2% | ?
COc1ccc(-c2ccc3[nH]c4c(c3c2)CCN2C(=O)[C@@H]([C@H](C)O)[C@@H](N(C)C(=O)Nc3ccc(F)cc3)C[C@@H]42)cc1 | 16µM* | 18% | · | · | · | i
O=C(c1cccc(Cn2cccn2)c1)N1CCC(n2c(C3CCCO3)nc3cc(C(F)(F)F)ccc32)CC1 (stereo not drawn) | · | 0% | · | · | · | ·
CCCN(CC(=O)Nc1ccccc1OC)C(=O)c1ccc2[nH]c3c(c2c1)CC(C)CC3 (stereo not drawn) | 16µM* | -2% | ? | 0% | 11% | ?
CCOc1ccc(C2C(C#N)=C(C)NC3=C2C(=O)c2ccccc23)cc1 (stereo not drawn) | ? | 4% | ? | -8% | 24% | i
CC(=O)Nc1ccc(CNc2nc(NC(C)C)nc3cc(-c4ccccc4)sc23)cc1 | 21µM* | -1% | · | · | · | ?
CC(C)Cn1nc(NC(=O)C2CCCO2)c2cc3ccccc3nc21 (stereo not drawn) | i | 0% | -8% | -5% | 29% | i
Cc1[nH]c(=S)c(C#N)c2c1CCCC2 | i | 3% | 1% | -1% | 13% | i
O=C(O)c1cc(-c2ccc(N3CCOCC3)cc2)nn1-c1ccc(F)cc1F | i | -1% | -2% | 0% | -1% | i
Cc1ccccc1OCc1ccc(-c2nc(C#N)c(N3CCC(C(N)=O)CC3)o2)o1 | i | 4% | · | · | · | i
O=C(c1ccc2ccccc2c1)N1CCN(c2ccc(O)cc2)CC1 | 23µM* | -3% | ? | -1% | 6% | i
SMILES | KB-V1 MDR tox | PINK1 expr mod | MCF10A rerep | TSG101-PTAP inh | SW480 rereplic | KB-3-1 tox
CCN(CC)S(=O)(=O)c1ccc(N2CCOCC2)c(NC(=O)CSCc2c(C)noc2C)c1 | i | 1% | -7% | -4% | 3% | i
CC(NC(=O)CSc1nc2c(c(C(F)(F)F)n1)CCc1ccccc1-2)c1ccccc1 (stereo not drawn) | ? | -1% | 15% | -8% | -5%[9.22 µM] | ?
Cc1cccc(OCc2nc(CC(=O)Nc3ccc(C)c(C)c3)cs2)c1 | i | 11% | · | · | · | i
COc1ccccc1NC(=O)c1nc(S(=O)(=O)Cc2ccccc2)ncc1Cl | ? | -2% | ? | 3% | ? | 7.3µM*
Cc1cc(S(=O)(=O)N2CCOCC2)ccc1OCC(=O)NCCCn1ccnc1 | ? | 0% | 0% | -8% | ? | i
O=C(Nc1ccc(N2CCN(C(=O)c3ccco3)CC2)cc1)c1cc(Br)ccc1Cl | 2.1µM* | 9% | ? | -2% | ? | ?
COc1ccc(CN2C(=O)c3cccnc3C2Nc2ccc(OC)c(Cl)c2)cc1 (stereo not drawn) | 15µM* | -3%[38.3 µM] | 0% | -6% | 13% | i
CCOC(=O)c1ccccc1NC(=O)COC(=O)c1ccc(C)c(S(=O)(=O)N2CCOCC2)c1 | i | 9% | 13% | 0% | -17% | i
CCN1CCCC1CNC(=O)c1cnn(-c2nccc(-c3cc(OC)ccc3OC)n2)c1C (stereo not drawn) | · | -1% | · | · | · | ·
Cc1ccc(N2CC(C(=O)Nc3cc(S(=O)(=O)N4CCCCC4)ccc3C)CC2=O)cc1 (stereo not drawn) | i | 2% | · | · | · | i
COc1ccc(CN2CCc3ccccc3C2)c(OC)c1 | i | 2% | -6% | -2% | 12% | i
O=[N+]([O-])c1ccc(/C=C/c2ccnc3ccccc23)c([N+](=O)[O-])c1 | i | -1% | · | · | · | i
Cc1ccc(C(=O)Nc2cccc(-c3cnc4ccccc4n3)c2)cc1 | i | · | 1% | -6% | -3% | i
CCS(=O)(=O)NCc1c(C)ncc2c1CCN(C(=O)c1ccc(F)cc1)C2 | · | -1% | · | · | · | ·
CC(=O)c1ccc(OCCCC(=O)Nc2cc(S(=O)(=O)N(C)C)ccc2C)cc1 | 23µM* | 1% | -3% | -6% | 16µM* | ?
CCCCNC(=O)/C(C#N)=C/c1ccc(C(=O)OC)cc1 | i | 0% | 26% | 0% | 21% | i
Cc1ccccc1NC(=S)N(C)Cc1cn(C)c2ccccc12 | 18µM* | 0% | 1% | -2% | 0% | i
COc1cc([C@H]2c3cc4c(cc3[C@@H](O[C@H]3O[C@H]5CO[C@@H](C)O[C@H]5[C@@H](O)[C@@H]3O)[C@@H]3COC(=O)[C@H]23)OCO4)cc(OC)c1O | · | · | ? | · | 1.5µM* | ·
COc1ccc(-c2cc(-c3ccccc3)nc3c2COc2ccc(F)cc2-3)cc1 | i | 4% | · | · | · | i
Cc1c(CCOC(=O)c2cc([N+](=O)[O-])cc([N+](=O)[O-])c2)sc[n+]1CC(=O)c1ccccc1 | i | 0% | 1% | -3% | -25% | i
COc1ccc(S(=O)(=O)Nc2cccc(F)c2)cc1C | i | 5% | 8%[9.22 µM] | -8% | 3% | i
